# Measured values reported in PubChem BioAssay (NCI).
# Where “and” joins values, the source holds several entries; their conditions need not be identical. Equal values may be shown once. About 83,000 compounds went through this panel and 20% of them were active in at least one assay; those are over-represented in the sample as a whole.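 Note: values are percent growth. 100 is the growth of untreated cells, values between 100 and 0 indicate rising inhibition; between -100 and 0 indicates cell death.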 Calls of active or inactive are those of the source. How the source made its calls: active means growth percent below 10; inactive means the rest.
# Assays:
# Experiment in all cases: NCI-60 one-dose screen, 48 h (100 = growth as untreated, 0 = no growth, -100 = all killed)
# Conditions in all cases: 10 µM unless noted
# [1] = tested on: T-47D breast
# [2] = tested on: BT-549 breast
# [3] = tested on: MDA-MB-435 melanoma
# [4] = tested on: SW-620 colon
# [5] = tested on: MCF7 breast
# [6] = tested on: HCT-116 colon
# [7] = tested on: HCC-2998 colon
# [8] = tested on: KM12 colon
SMILES,growth [1],growth [2],growth [3],growth [4],growth [5],growth [6],growth [7],growth [8]
COc1ccc(Cl)cc1Nc1nc(C(F)(F)F)ccc1C(=O)N/N=C/c1ccc(N(C)C)cc1,82.7% (inactive),115% (inactive),121% (inactive),109% (inactive),218% (inactive),80.3% (inactive),68.3% (inactive),103% (inactive)
COc1ccc(/C=C2\COc3ccc(O)c(O)c3C2=O)c(OC)c1OC,12.1% (inactive),46.9% (inactive),8.59% (active),9.64% (active),14.8% (inactive),14.6% (inactive),65.6% (inactive),33.5% (inactive)
CC(=O)c1nn(-c2ccccc2)/c(=N/N=Cc2cn(-c3ccccc3)nc2-c2cc3ccccc3oc2=O)s1,89.1% (inactive),105% (inactive),103% (inactive),104% (inactive),91.5% (inactive),97.6% (inactive),108% (inactive),106% (inactive)
COC(=O)c1nc(-c2ccccc2)oc1S(=O)(=O)N(C)CCO,44.5% (inactive),72.5% (inactive),60.9% (inactive),40.4% (inactive),47.8% (inactive),46.7% (inactive),99.4% (inactive),89.4% (inactive)
CC(=O)N1N=C(c2ccc(Nc3nc(Nc4ccc(F)cc4)nc(Nc4ccc(Cl)cc4)n3)cc2)CC1c1ccc(N(C)C)cc1 (configuration not stated),24.3% (inactive),69.5% (inactive),18.7% (inactive),78.5% (inactive),29.9% (inactive),130% (inactive) and 24.2% (inactive),22% (inactive),55.5% (inactive)
O=C1C(N2CCOCC2)=C(I)C(=O)c2ncccc21,53.7% (inactive),87.1% (inactive),-69.4% (active),69.2% (inactive),41.3% (inactive),49.4% (inactive),86.8% (inactive),91.8% (inactive)
C=C1CCC2C3(C)COC(c4ccc(NC(C)=O)cc4)OC3CCC2(C)C1C/C=C1/C(=O)OCC1O (configuration not stated),29.4% (inactive),59.8% (inactive),60.5% (inactive),77.3% (inactive),42.5% (inactive),34.1% (inactive),59.1% (inactive),51.7% (inactive)
Cn1ccnc1CN1CCSC(C(=O)Nc2ccccc2)C1 (configuration not stated),90.7% (inactive),93.3% (inactive),92.2% (inactive),96.9% (inactive),91.6% (inactive),96.2% (inactive),98.6% (inactive),97.7% (inactive)
CCCCn1c(C(=O)c2c[nH]c3ccccc23)n[nH]c1=S,77.5% (inactive),114% (inactive),98.7% (inactive),101% (inactive),73.2% (inactive),92.4% (inactive),101% (inactive),92.2% (inactive)
COc1cc(-c2nc3occn3c2-c2ccnc(NCCCNS(=O)(=O)c3ccc(O)cc3)n2)ccc1F,84.8% (inactive),116% (inactive),47.7% (inactive),115% (inactive),92.1% (inactive),86.1% (inactive),112% (inactive),99.8% (inactive)
CC(=O)c1c(C)nc2ccccc2c1/C=C/c1cccc(C)c1,38.6% (inactive),64.2% (inactive),5.84% (active),29.4% (inactive),24.2% (inactive),32.9% (inactive),79.4% (inactive),52.1% (inactive)
CCCCC#Cc1c(/C=C(\CCCC)SCC)n(C)c(=O)[nH]c1=O,84.4% (inactive),100% (inactive),104% (inactive),106% (inactive),48.5% (inactive),88.3% (inactive),104% (inactive),113% (inactive)
Cc1n(Cc2ccc3ccccc3c2)c(Cl)c(Cl)[n+]1Cc1ccc2ccccc2c1,10.3% (inactive),26.8% (inactive),-2.29% (active),40.5% (inactive),21.4% (inactive),18.2% (inactive),17.3% (inactive),0.454% (active)
CCCCCCCCCCCCCCCCCCOc1cccc(CC(=O)OCC[N+](CC)(CC)CC)c1,52.7% (inactive),86.9% (inactive),82.1% (inactive),78.6% (inactive),32.7% (inactive),51.7% (inactive),56.1% (inactive),83.3% (inactive)
COc1cc(/C=C/C(=O)c2ccc(NC(=O)CSc3nnc(-c4cc(-c5ccccc5)nc5ccccc45)n3-c3ccccc3)cc2)cc(OC)c1OC,73% (inactive),90.7% (inactive),92.2% (inactive),90.5% (inactive),74.3% (inactive),79% (inactive),88.3% (inactive),63.5% (inactive)
O=c1cc(N/N=C/c2ccc(F)cc2)c2cc(Cl)ccc2[nH]1,68.5% (inactive),93.6% (inactive),78.6% (inactive),101% (inactive),84.6% (inactive),84.1% (inactive),85.1% (inactive),108% (inactive)
O=C(/C=C/C12c3ccccc3C(c3ccccc31)C1C(=O)NC(=O)C12)c1ccncc1 (configuration not stated),-4.38% (active),15.7% (inactive),9.93% (active),13.4% (inactive),3.34% (active),-16.5% (active),88.2% (inactive),7.72% (active)
COc1cc(Nc2nc3ccccc3cc2C(=O)Nc2ccc(F)c(F)c2)cc(OC)c1OC,9.25% (active),55.5% (inactive),19.7% (inactive),23% (inactive),12.8% (inactive),6.91% (active),45.3% (inactive),20% (inactive)
Nc1nc(Cl)nc2c1ncn2C1OC(CO)C(O)C1O (configuration not stated),93.5% (inactive) and 107% (inactive),40.2% (inactive),49.2% (inactive) and 53.5% (inactive),66.5% (inactive) and 72.8% (inactive),37.8% (inactive) and 33.8% (inactive),41.9% (inactive) and 43% (inactive),51% (inactive) and 51.7% (inactive),60.1% (inactive) and 86.2% (inactive)
COc1cc(N=Nc2ccc(O)c3ncccc23)c2ncccc2c1,20.2% (inactive),39% (inactive),42.4% (inactive),30.5% (inactive),27.5% (inactive),19.4% (inactive),36.3% (inactive),28.1% (inactive)
[2H]C([2H])([2H])Oc1cc(F)ccc1/C=C/C(=O)/C=C(/C=C/c1ccc(F)cc1OC([2H])([2H])[2H])OB(F)F,33.1% (inactive),36.8% (inactive),16.5% (inactive),22.3% (inactive),20.1% (inactive),-11.1% (active),56% (inactive),61.6% (inactive)
COc1ccc(-c2cc(=O)c3c(O)cc(O)cc3o2)cc1,101% (inactive) and 100% (inactive),109% (inactive),96.3% (inactive) and 96.5% (inactive),106% (inactive) and 105% (inactive),117% (inactive) and 106% (inactive),103% (inactive) and 94.5% (inactive),102% (inactive) and 104% (inactive),91% (inactive) and 93.1% (inactive)
O=Nc1c(O)ccc2ccccc12,15.5% (inactive) and 76.1% (inactive),94.5% (inactive) and 90.8% (inactive),-83.9% (active) and 116% (inactive),27.5% (inactive) and 83.9% (inactive),67.8% (inactive) and 78.1% (inactive),6.49% (active) and 81% (inactive),110% (inactive) and 97.4% (inactive),66.8% (inactive) and 109% (inactive)
O=C(NCCCN1CCCCC1)c1ccc(-c2nc3ccc4[nH]ncc4c3c3c2CCCC3)cc1,86.9% (inactive),31.4% (inactive),26.7% (inactive),24.5% (inactive),31.8% (inactive),16.8% (inactive),76% (inactive),20.6% (inactive)
COc1cc(C=O)ccc1Oc1ccc([N+](=O)[O-])cc1[N+](=O)[O-],75.2% (inactive),98% (inactive),112% (inactive),91.7% (inactive),99.2% (inactive),94.9% (inactive),109% (inactive),105% (inactive)
NNCCc1ccccc1,106% (inactive) and 95.2% (inactive),103% (inactive) and 107% (inactive),109% (inactive) and 97.2% (inactive),106% (inactive) and 94.6% (inactive),98.5% (inactive) and 86.6% (inactive),103% (inactive) and 93.5% (inactive),110% (inactive) and 98.5% (inactive),111% (inactive) and 99.5% (inactive)
O=C(NNc1ccccc1)C1CCCN1 (configuration not stated),55.6% (inactive),104% (inactive),37.1% (inactive),68.2% (inactive),76.4% (inactive),78.8% (inactive),82.2% (inactive),31.9% (inactive)
COc1cc(Cl)cc(-c2nn(C(=O)NS(=O)(=O)c3ccc(Cl)cc3)cc2-c2ccncc2)c1,90.8% (inactive),41.2% (inactive),87.5% (inactive),114% (inactive),102% (inactive),95.2% (inactive),99.3% (inactive),92.9% (inactive)
CCC(=O)Oc1cc(Cl)c(Cl)cc1Cl,101% (inactive),102% (inactive),107% (inactive),107% (inactive),93% (inactive),94.3% (inactive),94.8% (inactive),107% (inactive)
